Assay outcomes: PubChem, National Center for Advancing Translational Sciences (NCATS)
An excerpt weighted towards active compounds, which were near 7.9% of everything screened.
HT1080 IDH1KD tx = toxicity to HT-1080 IDH1 knockdown cells (counter line); HT-1080 IDH1 knockdown viability, ATP luminescence, 48 h; Potency, µM (highest dose often 46.1 µM), inactives show at the top dose activity, negative = toxicity, usual class: cytotoxic; 360,000 tested, 2% active;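 further: 0% = DMSO wells and -100% = cell-free medium wells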
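CellTiter-Glo luminescence after 48 h compound exposure at 37 degrees C of IDH1-knockdown HT-1080 cells in 5% FBS RPMI. %Activity scaled between DMSO wells and cell-free media wells, with curves fitted and assigned curve classes.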
KB-3-1 cytotox = KB-3-1 parental cell cytotoxicity; Potency, µM (top dose mostly 46.1 µM), most hits filed as cytotoxic; AID 1347075; KB-3-1 viability, CellTiter-Glo ATP luminescence, 72 h; 400,000 tested, 1.4% active; further: on the % scale 0 is the no-effect control and ±100 the full control effect; nearly all actives have a fitted effect of over 60% in size
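Screening of KB-3-1 cells (DMEM, 10% FBS, phenol-red free) ran from lowest to highest compound concentration; after 72 h at 37 °C viability was read luminescently and curves fitted.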
HT1080NT lethal = kills 2HG-producing HT-1080-NT fibrosarcoma cells; Potency, µM (top dose mostly 46.1 µM), for the others: at the highest dose activity, negative = less viability, hits mostly cytotoxic; HT-1080-NT fibrosarcoma viability, CellTiter-Glo ATP luminescence, 48 h; AID 686970; 360,000 tested, 1.6% active;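 further: NT is the 2HG producing partner of a matched IDH1 knockdown line; 0% = DMSO-treated cells and -100% = media-only wells without cells; nearly all actives have a fitted effect of over 55% in size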
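Viability of the 2HG-overproducing fibrosarcoma line after 48 hours of compound exposure at 37 degrees C was determined by luminescence with CellTiter-Glo, and concentration-effect curves were then fitted and categorized.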
SW480 rerep = DNA re-replication induction in SW480 cells | 340,000 tested, 1.8% active | SW480 DNA re-replication, Hoechst DNA content imaging, 48 h | Potency, µM (top dose mostly 46.1 µM), without a hit: at the highest dose re-replication activation, actives largely listed as activators | AID 624297; further: % of control where 0% means no effect; nearly all actives have a fitted effect of over 55% in size
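250 cells/well; 23 nL cpd via pin tool; 48 hr, 37 C, 5% CO2; Hoechst 40 min; imager read of total nuclear intensity, ex 405/em 500-530 nm.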
MCF10A rerep = induces DNA re-replication in MCF 10a normal breast cells; MCF 10A DNA re-replication, Hoechst nuclear intensity, 48 h; Potency, µM (doses to about 46.1 µM), inactives show at the top dose activity, positive = re-replication, hits mostly activators; 350,000 tested, 2.9% active; further: % of control where 0% means no effect; nearly all actives have a fitted effect of over 50% in size
KB-V1 MDR tox = kills drug-selected multidrug resistant KB-V1 cells; KB-V1 MDR cells viability, CellTiter-Glo, 72 h; Potency, µM (doses to about 46.1 µM), actives largely listed as cytotoxic; 400,000 tested, 3.4% active; AID 1347076; further: on the % scale 0 is the no-effect control and ±100 the full control effect; nearly all actives have a fitted effect of over 60% in size
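qHTS viability screen in drug-selected KB-V1 MDR cells: 72 h compound treatment at 37 degrees C, ATP luminescence end point.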
The depositor's hits bear a star; [ ] = dose if it differs, or a comment. The call rests on the fitted dose curve; in most records, active means well fitted curve in the direction sought with a large enough effect; inconclusive means small, poorly fitted or top-dose-only effect, or another doubt; inactive means no such curve, though single readings can be large; an effect the other way counts as inactive or inconclusive. Potency means the concentration at half of the fitted maximal effect.

`CCOc1ccccc1NS(=O)(=O)c1cc(-c2cnc(C3CC3)o2)ccc1C` gave KB-3-1 cytotox inconclusive and KB-V1 MDR tox inactive.
For CCCCn1c(=O)[nH]c(=O)c2c1nc(-c1ccc(-c3ccc(F)cc3)o1)n2C the results were HT1080 IDH1KD tx 11%, KB-3-1 cytotox inactive, HT1080NT lethal 5%, SW480 rerep inconclusive, MCF10A rerep 10µM* and KB-V1 MDR tox inactive.
For COc1cc2c(cc1OC)C(COc1ccc3c(C)cc(=O)oc3c1)N(C(=O)c1cccc(OC)c1OC)CC2 (stereo not given) the results were KB-3-1 cytotox inactive and KB-V1 MDR tox inactive.
For Cc1cc(C)c2oc(C(=O)Nc3sc4c(c3C(=O)NCc3ccco3)CCCC4)cc(=O)c2c1 the results were KB-3-1 cytotox inactive and KB-V1 MDR tox inconclusive.
Screening CCCC1=NN2C(=N)/C(=C\c3cc(C)n(-c4cc(C)cc(C)c4)c3C)C(=O)N=C2S1 returned HT1080 IDH1KD tx 8%, KB-3-1 cytotox inactive, HT1080NT lethal 9%, SW480 rerep 1%, MCF10A rerep 21µM* and KB-V1 MDR tox inconclusive.
For COCCNc1nc(NCCN2CCNC2=O)c2sccc2n1 the results were HT1080 IDH1KD tx 23%, KB-3-1 cytotox inactive, HT1080NT lethal 10% and KB-V1 MDR tox inactive.
Screening CC(C)(C)c1cc(OC(=O)c2ccccc2F)ccc1O returned HT1080 IDH1KD tx 21µM*, KB-3-1 cytotox inactive, HT1080NT lethal 33µM*, SW480 rerep 15%, MCF10A rerep -2%[9.22 µM] and KB-V1 MDR tox inactive.
Screening CC(=O)NC1=CC(=O)c2nonc2C1=O returned KB-3-1 cytotox 5.2µM* and KB-V1 MDR tox inactive.
For CC(=O)c1cccc(N=c2scc(-c3ccc(S(=O)(=O)N4CCOCC4)cc3)n2CCO)c1 the results were HT1080 IDH1KD tx -15%, KB-3-1 cytotox inactive, HT1080NT lethal -14%, SW480 rerep -1%, MCF10A rerep -2% and KB-V1 MDR tox 5.8µM*.
COc1cc(CNC2CCCC2)cc(Cl)c1OCc1ccccc1F was read as HT1080 IDH1KD tx 13µM*, KB-3-1 cytotox inactive, HT1080NT lethal inconclusive, SW480 rerep -6%, MCF10A rerep 2% and KB-V1 MDR tox 23µM*.
For CC(NC(=S)NC1CCC(C(C)(C)C)CC1)c1ccccc1 (stereo not given) the results were HT1080 IDH1KD tx inconclusive, KB-3-1 cytotox inconclusive, HT1080NT lethal inconclusive, SW480 rerep inconclusive, MCF10A rerep 21% and KB-V1 MDR tox inconclusive.
For Cc1cc(/C=N/NC(N)=S)c(C)n1-c1ccc(Br)cc1 the results were HT1080 IDH1KD tx inconclusive, KB-3-1 cytotox inactive, HT1080NT lethal inconclusive, SW480 rerep 11%, MCF10A rerep inconclusive and KB-V1 MDR tox inconclusive.
Screening CCCCC(=O)NNC(=O)c1c(O)c2ccccc2[nH]c1=O returned HT1080 IDH1KD tx 6%, KB-3-1 cytotox inactive, HT1080NT lethal -13%, SW480 rerep -5%, MCF10A rerep inconclusive and KB-V1 MDR tox 9.2µM*.
`COC(C(=O)Nc1ccc(S(=O)(=O)Nc2ccc(F)cc2)cc1)c1ccccc1` (stereo not given) gave HT1080 IDH1KD tx inconclusive, KB-3-1 cytotox inactive, HT1080NT lethal inconclusive, SW480 rerep inconclusive, MCF10A rerep 3% and KB-V1 MDR tox inactive.
`O=C1c2c(-c3ccc(Br)cc3)noc2CCN1Cc1cn(C2CCCC2)nn1` gave HT1080 IDH1KD tx inconclusive, KB-3-1 cytotox inconclusive, HT1080NT lethal -21% and KB-V1 MDR tox 21µM*.
